PLK1 PBD inh – PLK1 (human) polo-box domain binding inhibition; P53350; Plk1 PBD binding of FITC phosphopeptide, fluorescence polarization; Potency, µM, usual class: inhibitors; 2.8% of 360,000 active; AID 720504; further: series mostly up to about 57 µM; nearly all actives have a fitted effect of over 65% in size
Target sequence (P53350 whole entry, looked up, the tested form may be a part): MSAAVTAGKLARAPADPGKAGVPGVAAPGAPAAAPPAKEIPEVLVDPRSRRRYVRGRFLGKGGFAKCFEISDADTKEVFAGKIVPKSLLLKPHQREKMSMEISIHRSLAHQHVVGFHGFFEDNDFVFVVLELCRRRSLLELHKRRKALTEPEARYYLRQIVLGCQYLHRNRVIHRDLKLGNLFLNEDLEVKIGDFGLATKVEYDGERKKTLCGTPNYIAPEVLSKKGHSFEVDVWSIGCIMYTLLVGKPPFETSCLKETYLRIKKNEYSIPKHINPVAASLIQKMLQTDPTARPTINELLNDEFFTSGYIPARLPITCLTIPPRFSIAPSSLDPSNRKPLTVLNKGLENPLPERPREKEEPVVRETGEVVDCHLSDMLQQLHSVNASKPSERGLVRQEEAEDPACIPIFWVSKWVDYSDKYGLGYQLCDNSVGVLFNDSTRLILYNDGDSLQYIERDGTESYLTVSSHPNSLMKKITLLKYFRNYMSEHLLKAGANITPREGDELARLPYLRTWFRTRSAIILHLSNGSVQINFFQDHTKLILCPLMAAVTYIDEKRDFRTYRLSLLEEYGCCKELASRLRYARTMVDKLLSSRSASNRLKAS
Rango release inh – inhibition of RanGTP-driven Rango-importin beta dissociation; Potency, µM (titrated, usually from 46.1 µM); O95149+P62826; Biochemical FRET Rango-importin beta, RanGTP-induced dissociation; AID 540253; 0.071% of 340,000 active; calls by dose curve; further: nearly all actives have a fitted effect of over 45% in size
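FRET read at 45 min, room temperature: inhibitors block the CFP/YFP signal rise when RanGTP (0.6 uM Ran, 2 mM GTP, 0.2 uM RCC1) frees Rango (0.1 uM) from importin beta (0.25 uM). Pre-read after 5 min compound exposure flags interference.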
VDR inh – vitamin D3 receptor (human) inhibition | P11473 | VDR-SRC2-3 peptide fluorescence polarization, 2 h | Potency, µM, usual class: inhibitors | 0.93% of 400,000 active | AID 504847
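Fluorescence polarization assay measuring small-molecule disruption of VDR binding to the coregulator peptide SRC2-3. Compounds were pin-transferred (23 nl) into the reagent mix and incubated 2 h at room temperature before reading.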
Rango-impB inh – Rango-importin beta binding inhibition; AID 540263; Rango CFP/YFP FRET sensor + importin beta, 45 min; 0.031% of 340,000 active; Potency, µM (titrated, usually from 92.2 µM); calls by dose curve; further: nearly all actives have a fitted effect of over 15% in size
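FRET biosensor Rango (snurportin 1 IBB between N-terminal EYFP and C-terminal Cerulean), 50 nM in PBS/1 mM DTT/0.02% Tween-20/0.1% BSA, preincubated 5 min RT with compound; 0.125 microM importin beta added, 45 min RT, CFP/YFP FRET ratio read.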
GCN5L2 inh – blocks human GCN5L2 histone acetyltransferase; GCN5L2 HAT assay, ThioGlo1 CoA-SH fluorescence; Q92830; Potency, µM (top dose mostly 58.9 µM), hits mostly inhibitors; 0.21% of 390,000 active; AID 504327
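Fluorescence readout, Ex340nm/Em540nm: ThioGlo1 (50uM final) reacts with free CoA thiol released as 20nM GCN5L2 acetylates H3(1-25) peptide (75uM) using acetyl-CoA (70uM). Compound and enzyme sat 15 min beforehand; 20 min room-temperature reaction.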
PI5P4Ka inh – PI5P4K alpha (human) kinase inhibition; P48426; PI5P4Kalpha enzyme, ADP-Glo luminescence, 60 min; stronger effect = lower value; max response, %; 1.2% of 330,000 active; AID 652105; active means max response of -50% or lower; inconclusive means between -30% and -50%; inactive means -30% or higher; further: value at the top dose of about 77 µM
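ADP-Glo luminescence end-point read after a 60 min room-temperature kinase reaction of PI5P4Kalpha plus substrate, initiated with ATP at 5 microM final. Buffer: 0.038 M HEPES pH 7.4, EGTA, 0.1% CHAPS, 5% DMSO.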
A number is an active result; . = inactive; ? = inconclusive; / = not tested or not shown. An excerpt weighted towards active compounds, which were near 3.6% of everything screened. Unless noted, the call rests on the fitted dose curve; in most records, active means well fitted curve in the direction sought with a large enough effect; inconclusive means small, poorly fitted or top-dose-only effect, or another doubt; inactive means no such curve, though single readings can be large; an effect the other way counts as inactive or inconclusive.

SMILES	PLK1 PBD inh	Rango release inh	VDR inh	Rango-impB inh	GCN5L2 inh	PI5P4Ka inh
COc1ccc(NC(=O)Nc2sc(NS(=O)(=O)c3ccccc3)nc2C)cc1	?	.	.	.	.	.
CCc1ccc(-c2csc3[n+]2CCN3C(C)=O)cc1	?	.	25µM	.	.	/
O=C(/C=C\Nc1ccc2c(c1)OCO2)c1ccc2c(c1)OCO2	11µM	?	?	?	.	-59
Nc1nc(CN2CCOCC2)cs1	23.8µM	.	?	.	.	.
C#CCOc1ccc(/C=C2/C(=O)N(c3ccc(S(N)(=O)=O)cc3)N=C2C)cc1OC	1.19µM	/	/	/	/	.
CCN(C(=O)CSc1nc2ccccc2c(=O)n1-c1cccc(C)c1)C1CCS(=O)(=O)C1 (stereo not drawn)	27µM	.	.	.	.	?
COc1ccccc1C(=O)N/C(=C/c1ccc(Br)cc1)C(=O)N1CCCC1	26.7µM	.	.	.	.	.
Nc1cc(=O)[nH]c(SCc2cccc3ccccc23)n1	.	.	.	.	.	.
CCc1ccc(-n2nc3cc(C)c(NC(=O)c4ccccc4C)cc3n2)cc1	/	/	.	/	.	/
Cn1c(=O)[nH]c(Nc2ccc(F)cc2)c([N+](=O)[O-])c1=O	.	.	.	.	.	-60
O=[N+]([O-])c1ccc2c([N+](=O)[O-])ccc3c2c1CC3	?	/	/	/	/	-73.7
O=C(C1=C(O)C(=O)N(c2nccs2)C1c1ccccc1)c1cc2ccccc2o1 (stereo not drawn)	?	?	.	?	.	-51.8
CCOc1ccccc1-c1noc(CSc2nnc(-c3ccccc3)n2-c2cccc(C)c2)n1	/	/	.	/	.	/
O=C(NCCN1C(=O)C2C3C=CC(C3)C2C1=O)NCc1ccccc1 (stereo not drawn)	.	.	89µM	.	.	.
CC(C)(C)c1ccc(O)c(N=Cc2cc3c(cc2[N+](=O)[O-])OCO3)c1	26.7µM	.	?	.	.	.
COCCCNC(=O)CN1C(=O)c2c(c3ccccc3n2C)C1c1ccc(OC)cc1 (stereo not drawn)	/	/	.	/	.	/
CC1(c2ccc([N+](=O)[O-])cc2)Nc2ccccc2S1 (stereo not drawn)	6.7µM	.	?	.	.	.
O=C(CCC1N=C2c3ccccc3N=C(SCc3ccc(F)cc3)N2C1=O)NCc1ccc(F)cc1 (stereo not drawn)	/	/	.	/	.	/
COc1ccc(S(=O)(=O)c2c(O)c3ccc(C(=O)Nc4ccc(F)cc4)cc3[nH]c2=O)cc1	29.9µM	.	?	.	.	?
Cc1ccc(C)c(N=Cc2cc3c(cc2[N+](=O)[O-])OCO3)c1	.	.	79.4µM	.	.	.
COc1cccc(CN2CC(C(=O)NCCOc3cccnc3)CCC2=O)c1 (stereo not drawn)	16.8µM	.	.	.	.	.
CC(=O)Oc1ccc2c(c1)O/C(=C\c1ccncc1)C2=O	?	?	.	?	.	-52.7
O=C(NCc1ccccc1F)c1cc2ccccn2n1	/	/	.	/	.	/
O=C(O)c1ccccc1CSC1=NCCS1	16.8µM	.	.	.	.	.
O=S(=O)(Nc1nc2ccc(S(=O)(=O)N3CCCC3)cc2s1)c1ccc(F)cc1	16.8µM	.	.	?	.	/
SMILES	PLK1 PBD inh	Rango release inh	VDR inh	Rango-impB inh	GCN5L2 inh	PI5P4Ka inh
CNc1nnc(Sc2ncccc2[N+](=O)[O-])s1	15µM	.	.	.	.	.
CC(C)S(=O)(=O)c1csc(C(=O)NN)c1-n1cccc1	.	.	.	.	.	.
Cc1cc(Cl)ccc1NC(=O)CCS(=O)(=O)c1ccc2c(c1)CC(C)N2C(=O)C1CC1 (stereo not drawn)	/	/	.	/	.	/
Nc1nc(=S)c2ncn([C@@H]3O[C@H](CO)[C@@H](O)[C@H]3O)c2[nH]1	21µM	.	.	.	.	-77
O=C1C2=C(Nc3ccccc3SC2c2ccccc2C(F)(F)F)c2ccccc21 (stereo not drawn)	/	/	.	/	.	/
Cc1ccc(NC(=O)c2cc(C)nc3ccccc23)c(C)c1	.	.	.	.	.	.
COc1cccc(CNC(=O)CN2C(=O)N(c3ccc(C)cc3C)S(=O)(=O)c3ccccc32)c1OC	/	/	.	/	.	/
CCOC(=O)/C(=C\c1cccnc1)C(=O)c1cc(C(C)=O)c(Nc2ccccc2)s1	?	?	7.9µM	?	.	.
O=S(=O)(c1ccc(Cl)cc1)N1CCN(c2nc(-c3ccc(F)cc3)nc3cc(Cl)ccc23)CC1	/	/	.	/	/	/
CC(C(=O)Nc1ccccc1C(=O)N1CCOCC1)N(c1ccc(Cl)cc1)S(C)(=O)=O (stereo not drawn)	2.99µM	.	22.4µM	.	.	?
CCOC(=O)C(=Cc1ccc(OCc2ccc([N+](=O)[O-])cc2)c(OC)c1)C(=O)OCC	.	.	79µM	.	.	.
COC(=O)/C(=C(/F)Sc1cc(C)c(O)c(C)c1)C(F)(F)F	3.8µM	.	.	.	.	/
COc1ccc(Cn2c(=O)c3oc4ccccc4c3n(CC(=O)Nc3c(C)cccc3C)c2=O)cc1	/	/	.	/	.	/
CCC(CC)c1nnc(NC(=O)C2CC(=O)N(CCc3ccc(OC)c(OC)c3)C2)s1 (stereo not drawn)	.	.	.	.	.	.
Cc1cc[n+](-c2[nH]c(=O)sc2/C=N/NC([S-])=Nc2ccccc2)cc1	?	.	.	.	.	-76.8
CC1(C)Cc2c(ccc3ccccc23)/C(=C/C#N)N1	.	.	.	.	.	/
CCNc1nc2[nH]c(=O)c3c(c2s1)OC(N)=C(C#N)C3c1ccc(C)cc1 (stereo not drawn)	.	?	.	?	.	-67.0
Cc1ccc(NC(=O)c2cc(S(=O)(=O)NC3CCCCC3)ccc2F)cc1Cl	/	/	.	/	.	/
COc1ccc(NC(=O)c2c(NCc3ccc(C)o3)sc3c2CCC(C)C3)cc1 (stereo not drawn)	/	/	?	/	.	/
Clc1ccc(Cn2c(/C=C/c3ccco3)nc3ccccc32)cc1	.	.	.	.	.	-78
Cc1ccc(NC(=O)Cc2ccc(-n3c(C)nc4cccnc43)cc2)c(Cl)c1	/	/	.	/	.	/
COc1ccc(C2(CNC(=O)c3ccc(OC)c([N+](=O)[O-])c3)CCOCC2)cc1OC	.	.	.	.	.	.
COc1cc(OC)cc(C(=O)NNC(=O)c2ccccn2)c1	.	.	.	.	.	.
O=C(NCc1ccccc1F)C1CCN(c2nn3cc(-c4ccc(F)cc4)nc3s2)CC1	/	/	.	/	.	/
CCOC(=O)c1c(C)[nH]c(C)c1S(=O)(=O)N1CCC(C(=O)Nc2cc(Cl)ccc2OC)CC1	/	/	.	/	.	/
C/C(=N\OCc1nc2ccccc2c(=O)n1/N=C/c1cc([N+](=O)[O-])ccc1O)c1ccccc1	.	.	.	.	.	-54

Source: PubChem
